# Measured values published in PubChem BioAssay (NCATS).
# Inconclusive results are not listed. Where a call stands in place of a potency, no number is given. The source made the active and inactive calls. The call rests on the fitted dose curve; in most records, active means well fitted cell-killing curve with a large enough effect; inconclusive means small, poorly fitted or top-dose-only effect, or effect the other way; inactive means flat fitted curve, though single readings scatter.
# Tested on: Hek293T
# Assay: Primary qHTS to identify gynecologic anti-cancer compounds using libraries of approved drugs and bioactive compounds (AID 1345084); further: nearly all actives have a fitted effect of over 55% in size
# Conditions: Gynecologic cancer cell panel viability, ATPlite luminescence, 48 h, control line for the selectivity index; series mostly up to 57.5 µM
# Method in brief: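 Luminescence from the ATPlite ATP-monitoring reagent indicates viable cell number; lower signal means cytotoxicity. Cells received compound 16 h after seeding and were exposed for 48 h across five concentrations.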
# Potency means the concentration at half of the fitted maximal effect.
Structure (SMILES),Potency,"activity change, negative = cytotoxicity"
COc1cc(OC)c2c(=O)[nH]c(-c3cc(C)c(OCCO)c(C)c3)nc2c1,inactive,
COc1ccc(C2=NC(c3ccc(Cl)cc3)C(c3ccc(Cl)cc3)N2C(=O)N2CCNC(=O)C2)c(OC(C)C)c1 (stereo unspecified),inactive,
CCn1c(=O)c(-c2ccc(-c3cncs3)cc2Cl)cc2cnc(Nc3ccc(N4CCN(C)CC4)cc3)nc21,inactive,
COC(=O)c1ccc2c(c1)[nH]c1ncnc(NCCCN3CCCCC3)c12,inactive,
CN1CCN(c2ccc(Nc3cc(-c4cccc(-n5ccc6cc(C7CC7)cc(F)c6c5=O)c4CO)cn(C)c3=O)nc2)CC1,inactive,
O=c1nc(-c2ccccn2)sc2ccccc12,inactive,
CNc1nc(Nc2ccc(C(=O)N3CCOCC3)cc2OC)nc2[nH]cc(Cl)c12,inactive,
Cn1cc(-c2ccc3c(c2)CCN3C(=O)Cc2cccc(C(F)(F)F)c2)c2c(N)ncnc21,inactive,
C=C1CCC2[C@](C)(CCC[C@@]2(C)C=O)[C@H]1CC/C(C)=C/CO (stereo partly specified),inactive,
CC1(CO)CC(O)[C@]2(C(=O)O)CCC34CC3(C=CC3[C@]5(C)C(CC[C@]34C)C(C)(CO)[C@@H](O)[C@H](O)[C@@H]5O)C2C1 (stereo partly specified),inactive,
C/C=C(/C)C(=O)O[C@@H]1C[C@@H](OC(=O)CC(C)C)C2(C)C3C(=O)C=C(C)C2C3C1(C)C (stereo partly specified),inactive,
O=C(NCCCN1CCOCC1)c1cnn2c(-c3ccccc3)cc(-c3ccccc3)nc12,inactive,
Cc1cc(OCCCS(C)(=O)=O)cc(C)c1-c1cccc(COc2ccc3c(c2)OCC3CC(=O)O)c1 (stereo unspecified),inactive,
CC1=C(C(=O)OC2CCCCC2)C(c2ccc([N+](=O)[O-])cc2)C2=C(CC(C)(C)CC2=O)N1 (stereo unspecified),inactive,
CC1(C)CC[C@]2(C(=O)O[C@@H]3O[C@H](CO)[C@@H](O)[C@H](O)[C@H]3O)CC[C@]3(C)C(=CCC4[C@@]5(C)CC[C@H](O[C@@H]6O[C@H](C(=O)O)[C@H](O)[C@H](O)[C@H]6O)C(C)(C)C5CC[C@]43C)[C@@H]2C1 (stereo partly specified),inactive,
CCN1CCN(Cc2ccc(C(=O)Nc3ccc(C)c(Oc4ccc5c(c4)CC(=O)N5)c3)cc2C(F)(F)F)CC1,inactive,

Structure (SMILES),Potency,"activity change, negative = cytotoxicity"
CC(=O)c1c(C)cc2cccc(O)c2c1O[C@@H]1O[C@H](CO)[C@@H](O)[C@H](O)[C@H]1O,inactive,
O=C(Nc1ccc(N(Cc2ccsc2)C(=O)Cn2nnc3ccccc32)cc1)C1CC1,inactive,
COc1ccc(CCc2nc3cc(-c4c(C)noc4C)ccc3n2CC(C)N2CCOCC2)cc1Cl (stereo unspecified),inactive,
CNc1cccc(CCOc2ccc3c(c2)CN(CC(F)(F)F)C(=O)[C@H](CC(=O)O)C3)n1,inactive,
CC(C)(O)c1ccn2c(-c3ccc(F)c(-c4ccc(F)cc4C#N)c3)cnc2c1F,inactive,
Cc1[nH]c2ccccc2c1CCNCc1ccc(/C=C/C(=O)NO)cc1,1580 nM (active),
C[C@@H]1O[C@@H](O[C@H]2[C@@H]3C=CO[C@@H](O[C@@H]4O[C@H](CO)[C@@H](O)[C@H](O)[C@H]4O)[C@@H]3[C@@]3(CO)O[C@@H]23)[C@H](O)[C@H](OC(=O)/C=C/c2ccccc2)[C@H]1O,inactive,
C=C1C(=O)OC[C@@H]1C/C=C(\C)CC1CC(C)C(=O)O1 (stereo partly specified),inactive,
COc1ccc(S(=O)(=O)n2cnc3cc(C)c(C)cc32)cc1,inactive,
C[C@@H]1O[C@@H](O[C@H]2CC[C@@]3(C)C(CC[C@]4(C)C3CC=C3[C@@H]5CC(C)(C)CC[C@]5(C(=O)O[C@@H]5O[C@H](CO)[C@@H](O)[C@H](O)[C@H]5O)CC[C@]34C)[C@]2(C)CO)[C@H](O)[C@H](O[C@@H]2O[C@H](CO)[C@@H](O)[C@H](O)[C@H]2O)[C@H]1O (stereo partly specified),,-6.15% [at 11.6 µM] (inactive)
CCCOc1ccc(S(=O)(=O)N2CCN(CCO)CC2)cc1-c1nc2c(CCC)cn(CC)c2c(=O)[nH]1,inactive,
COc1ccc(CCCN2CCC(COC(c3ccccc3)c3ccccc3)CC2)cc1,inactive,
CCNc1nc(Nc2cc(F)c(C(=O)N3CCOCC3)cc2OC)ncc1C(F)(F)F,inactive,
CC(=O)O[C@@H]1[C@@H](OC(C)=O)[C@H](C)O[C@@H](O[C@H]2[C@@H]3C=CO[C@@H](O[C@@H]4O[C@H](CO)[C@@H](O)[C@H](O)[C@H]4O)[C@@H]3[C@@]3(CO)O[C@@H]23)[C@@H]1OC(=O)/C=C/c1ccccc1,inactive,
OC(c1ccc(-c2ccc(CN3CCN(Cc4ccncc4)CC3)cc2)c(F)c1)(C(F)(F)F)C(F)(F)F,inactive,
